Dicer processing = inhibitors of human Dicer processing of pre-microRNA | Q9UPY3 | cat-ELCCA pre-miR-21 Dicer processing, chemiluminescence; hits give high values | z-score at 25 µM | 47,000 tested, 6% active; in the data active means z-score above about 3, passing the limit was not always enough;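 further: higher signal means more uncleaved substrate so more Dicer inhibition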
Large screens that a line does not name were inactive. Only a selection was taken, and hits are over-represented in it overall.

O=C(NCc1cccs1)c1cc2n(n1)C(C(F)(F)F)CC(c1ccc(F)cc1)N2 (stereo not given)	none
CN1CCc2c(sc3c2C(=O)NC(c2ccc(F)cc2)N3)C1 (stereo not given)	none
COc1ccc(CN2CCN(S(C)(=O)=O)CC2)cc1OC	none
CC1CCN(c2nc3ccccc3nc2SCC(=O)NCC2CCCO2)CC1 (stereo not given)	none
COC(=O)C1=C(C)NC2=C(C(=O)CCC2)C1c1ccc(C(=O)OC)cc1 (stereo not given)	none
O=C(CSCc1ccco1)Nc1c(F)c(F)c(F)c(F)c1F	none
COc1ccc(Nc2nc(-c3ccccn3)cs2)c(OC)c1	Dicer processing 5.31
Cn1c(=O)cc(N2CCCCC2)c2c(=O)n(-c3ccccc3)c(=O)n(-c3ccccc3)c21	none
CCC(C)Nc1ncnc(N)c1[N+](=O)[O-] (stereo not given)	none
NC(=O)NS(=O)(=O)c1ccc(N)cc1	none
Cc1ccc(N2C(=O)C3C4C=CC(CC4)C3C2=O)c(Br)c1 (stereo not given)	none
CC(Sc1nnc2sc3ccccc3n12)C(=O)O (stereo not given)	none
CCOc1ccc(N2CC(C(=O)O)CC2=O)cc1 (stereo not given)	none
CC(C)(C)NC(=S)N/N=C/c1ncc(C(F)(F)F)cc1Sc1ccc(Cl)cc1	none
Cn1c(=O)c2c(nc(NCc3ccccn3)n2C)n(C)c1=O	none
Cc1nc(-c2ccc(C(N)=O)cc2)ncc1-c1nsc(Nc2ccccc2)n1	none
CCCS(=O)(=O)c1c(C)c(C)n(Cc2ccccc2)c1N	none
O=C1CC(c2ccccc2)CC(O)=C1C=Nc1ccc(Cl)cc1 (stereo not given)	Dicer processing 3
S=C(N/N=C/c1ccccc1)Nc1ccccc1	none
COc1ccc(-c2noc(-c3cc(C)cc(C)c3)n2)cc1	none
CC1=CC(C)(C)N(S(=O)(=O)c2ccc(F)cc2)c2ccc(C)cc21	none
COC(=O)C1C2CCC(C2)C1C(=O)OCC(=O)c1ccc(Br)cc1 (stereo not given)	none
CCOC(=O)c1c[nH]c2ccccc2c1=O	Dicer processing 3
COC(=O)c1cc(=O)n2c(-c3cc(Cl)cc(Cl)c3)nnc2s1	none
CCCCC1(Cc2ccccc2)C(=O)Nc2ccccc2C1=O (stereo not given)	none
CCCN1C(=O)C2(/C(=C(/O)c3ccccc3)C(=O)C(=O)N2CCN2CCOCC2)c2ccccc21 (stereo not given)	Dicer processing 4.7
O=C(CN1CCN(c2ccccc2)CC1)Nc1c2c(nc3ccccc13)CCC2	none
Cc1ccc2c(c1)-c1cc(C)nn1C(c1ccc(O)cc1)N2 (stereo not given)	none
O=C(CC1(O)C(=O)N(Cc2ccccc2)c2ccc(Br)cc21)c1ccc2c(c1)OCO2 (stereo not given)	none
Cc1ccc(NC(=S)Nc2ccccc2C)c(C)c1	none
CC(C)(C)NS(=O)(=O)c1ccc(Cl)c(Cl)c1	none
CCSCCOC(=O)C1=C(C)NC2=C(C(=O)CCC2)C1c1ccc(C(=O)OC)cc1 (stereo not given)	none
C#CC(O)(c1ccccc1)c1ccccc1	none
COC(=O)CN(C#N)c1nc(C)cc(OC)n1	none
CCOC(=O)c1sc(S(C)(=O)=O)c2c1CCc1cnoc1-2	none
Cc1cc(O)ccc1Nc1nc(-c2cccnc2)cs1	none
CCc1ccc2cc3c(=O)n(C)c4c(c(=O)n(C)c(=O)n4C)c3nc2c1	none
CCc1ccccc1NCN1C(=O)c2ccccc2C1=O	Dicer processing 3.4
COc1ccc(C(=O)/C=C/Sc2ncc(C(F)(F)F)cc2Cl)cc1	none
Cc1ccc(S(=O)(=O)Nc2ccc(C)cc2C)cc1	none
COC(=O)C1=C(C(=O)OC)SC(=C2C(=S)C(C)(C)N(C(=O)C3CC3)c3ccc(C)cc32)S1	none
CC(C)NC(=O)NNC(=O)Cn1nnc(N2CCCC2)n1	none
Nc1cccc(-c2csc(N)n2)c1	none
COc1ccc(Oc2coc3cc(OCCc4ccccc4)ccc3c2=O)cc1	none
CN(NC(=O)c1ccccc1C(=O)O)c1cc(C(F)(F)F)ccn1	none
c1ccc(-c2nc(Nc3ccc4c(c3)OCCO4)c3ccccc3n2)cc1	Dicer processing 5.4
CCOC(=O)c1sc(S(C)=O)c2c1CC(c1ccccc1)CC2=O (stereo not given)	none
Cc1nc2ccccn2c1-c1csc(Nc2ccc(S(N)(=O)=O)cc2)n1	Dicer processing 4.3
CN(C)c1ccc(-c2nc3n(n2)C(c2ccc(F)cc2)C2=C(CCCC2=O)N3)cc1 (stereo not given)	none
O=S(=O)(Cc1c(Cl)cccc1Cl)c1cccs1	none
CSc1nc(SC)c(C#N)c(-c2cccs2)n1	none
COc1ccc(/C=N/Nc2nc(-c3ccccc3)cs2)cc1	none
Cc1ccc(S(=O)(=O)N(C(=O)c2cccnc2)c2ccc3oc(=O)sc3c2)cc1	Dicer processing 4.97
CN(C)C(=O)c1ccc(-c2cc(C(F)(F)F)nn2C)s1	none
CN(C)/C=C(\C#N)C(=O)Nc1ccc(F)c(F)c1F	none
CCOC(=O)NNC(=S)Nc1ccccc1N1CCOCC1	none
O=C(Nc1ccccc1Sc1c(Cl)cncc1Cl)c1ccc(Cl)cc1	none
Cc1cc(C)c(/C=N/Nc2ccc([N+](=O)[O-])cc2)[nH]1	none
Cc1cc(NC(=O)NNc2ccccc2)no1	none
CC(=O)N1CCC(C(=O)Nc2nc3ccc(Cl)cc3s2)CC1	none
O=[N+]([O-])c1cccnc1Oc1ccc(-c2ccc(Oc3ncccc3[N+](=O)[O-])cc2)cc1	none
Cc1ccc(C)c(-c2csc(N)n2)c1	Dicer processing 3.6
CCCc1cc(=O)[nH]c(SCc2ccccc2Cl)n1	none
Cc1cc(C)nc(NS(=O)(=O)c2ccc(NC(=O)Nc3ccsc3)cc2)n1	none
Cc1cc(NC(=S)NCCO)ccc1F	none
CC(C)(Oc1ccc2ccccc2c1)C(=O)O	none
Cc1csc2c(=O)sc(NC(=O)c3ccco3)nc12	none
Cc1ccc(C(=O)c2cc(O)c(O)c([N+](=O)[O-])c2)cc1	Dicer processing 8.45
COCCOC(=O)C1=C(C)NC2=C(C(=O)CCC2)C1c1ccc(C(=O)OC)cc1 (stereo not given)	none
S=c1[nH]nc(Cc2n[nH]c(=S)n2-c2ccccc2)n1-c1ccccc1	Dicer processing 3.3
Nc1ccccc1NC(=S)Nc1ccccc1C(F)(F)F	none
Cc1ccc(O)c(C(=O)NNC(=S)Nc2ccc(Cl)cc2)c1	Dicer processing 5.4
CCCCCCOc1ccc(OC(=O)c2ccncc2)cc1	Dicer processing 8.9
Cc1cc2n(n1)C(c1cccc(O)c1O)Nc1c(C)cccc1-2 (stereo not given)	none
COc1ccc(C2/C(=C(\O)c3ccc(C)cc3)C(=O)C(=O)N2CCCN(C)C)cc1 (stereo not given)	none
CCCCCCCCSc1ncn[nH]1	none
CCc1ccc(Oc2c(C(F)(F)F)oc3cc(OCC(=O)OC)ccc3c2=O)cc1	none
COC(=O)c1cc(OC)c(OC)cc1NC(=O)N1c2ccccc2Sc2ccccc21	none
COc1ccc(C2Oc3c(OC)cccc3C3CC(c4ccccc4O)=NN32)cc1 (stereo not given)	none
C=CCNc1nc2c(c(=O)[nH]c(=O)n2C)n1CCO	none
Cc1c(S(=O)(=O)c2ccccn2)c(N)n(Cc2ccc(C(F)(F)F)cc2)c1C	none
Cc1ncc(S(=O)(=O)Cc2cccs2)c(N)n1	Dicer processing 5.24
COc1ccc(OC)c(Nc2nc(-c3ccncc3)cs2)c1	none
CN(C)C(=O)c1cccc2c1-c1ccccc1C2	none
CCCN1C(=O)C2(/C(=C(/O)c3ccc(F)cc3)C(=O)C(=O)N2CCN(C)C)c2ccccc21 (stereo not given)	none
CC1=CC(C)(C)N(C(=O)c2ccc(F)cc2)c2cc3c(cc21)OCO3	Dicer processing 4.6
CCc1ccc(-c2c(C#N)c(N)nc3c2CCCCC3)s1	none
CC(C)OC(=O)C1C2C=CC3(CN(C4CCCCC4)C(=O)C13)O2 (stereo not given)	none
O=C(COC(=O)c1ccc2ccccc2c1OC(=O)c1ccc(Cl)cc1)c1ccc(Cl)cc1	none
CCOc1cc(C)c(S(=O)(=O)Nc2cc(C)ccn2)cc1C	none

Bioassay records from PubChem.
